The full ranking holds about 25,000 sequences; the median of “ln(normalized median fluorescence intensity)” is about 6.7, and the highest 2% start at about 10. This excerpt belongs to a sample that is enriched for the highest values.
Test system: PfHDP1 homeodomain (GST-tagged)
Assay: gcPBM binding intensity (ln(normalized median fluorescence intensity)); higher = stronger DNA binding
Outline: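 Binding intensity is defined as the maximum Masliner-normalised natural-log median intensity across replicate spots for either probe orientation. It was measured on an Agilent 4 × 180k array of primer-extended double-stranded 36-bp intergenic genomic probes and negative controls, to which GST-tagged P. falciparum DNA-binding domains made in E. coli were applied for 1 h in 1× PBS with 1% milk, 0.2 mg/ml BSA, 0.5% salmon testes DNA and 0.03% Triton X-100. Detection was by Alexa488 anti-GST antibody and scanning at 488 nm.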

Sequence	gcPBM binding intensity (ln)
TATTAAACTGGACACACACACACACCCATATATAAA [CACACA_site4579]	6.93
ATATGTAAAATGAAGATACATACATACATACATACA [CACACA_negctrl_site715]	7.53
AAATTATAAAATAACTGTACCAATCCTTTTTTTTTA [XGTACX_site2229]	5.84
TAATTATTCTATTAAGTGCATATATTTTTAAAAAGA	9.39
AAATGTGTTAATGTGCGTACACATATATATAATATT [XGTACX_site2792]	6.66
ATGAAACAGTAACATTGTACTTTTACAAAAAAATAA [XGTACX_site806]	6.25
TGCATAATTAAAAATGGTACACTGTATTTATAATAT [XGTACX_site1575]	6.38
AATCATATTAGTATGGTGCAACATATATAAATATAT	11
GTGTTTGAAAATAAAGCATGCAAATATATTTGAAAT [TGCATGCA_site386]	7.23
ATATTTTTATTAGTAGTGCAATTTAGTGTATATATA [GTGCAC_site9542]	10.1
TCATATTATAAATAAATAAATAAATATATATATATA [CACACA_negctrl_site577]	8.76
GTCAAATTTTTGTGCACACATATATAGTTATTATTA [CACACA_site2241]	11.7
CATTTTATTTTCTTTGTGCACAAAAATATTTTTTCT	10.8
ATATTTAAATAATATTCACACACAAAATTATATTTT [CACACA_site7955]	6.44
TACAACAATTTTTGCACACACCAAAACATAAAATAA [CACACA_site4964]	10.3
ATATAAATATAGTGTGCACACACATAATATATATAT [CACACA_site8713]	10.7
ACGTTAGGCTTATTTGCACACTTGTATTATAATTTT [CACACA_site1317]	10.3
TAAATTGGTGCAAAGTGTACATATATATCTTTCCTA [XGTACX_site5458]	10.4
CTCTTCTATATATAAGCATGCATTCATAATAATTTA [TGCATGCA_site679]	7.04
ATAATTATTCTTATGGTGCACTGAATATACATGTTG [GTGCAC_site9760]	9.5

Sequence	gcPBM binding intensity (ln)
ATTAATAATGAGTTATGTACATACATATTTTAAGAT [XGTACX_site7543]	6.75
GCACACATATAATTAAACATATATTTGTATTATTTT [GTGCAC_negctrl_site327]	6.5
AATATATATTTATAAACACACACCAAAATTTGTGCT [CACACA_site3091]	6.82
CTGTACACTTAAACGGTGCAAAAAGAAAAAAAAGAA	10.6
AATGTGTTCATATATGCACACGCATATATATTATTG [CACACA_site9274]	9.95
TAAATTTTTAAATACACACATACACCCATACAGACA [CACACA_site548]	7.18
ATCTAAAAATTTTACGCACACAAGTAAAAAAAAAAA [CACACA_site2485]	7.14
AACAACTATTAATTTACACACATGTATATATTTTAC [CACACA_site3116]	6.82
AAAAGATAATTATGCACACACACACCCCCACCCAAC [CACACA_site2570]	10.5
TATATATATTTTTGTGTGCACTATAATATGAAAATA	10.3
GTAAAGGCTATATATGTGCACATTTTTTTTTTTTTT [GTGCAC_site9925]	10.9
AATTAATGGCTAAAGGTGCACAATATATATATTACA	9.84
AAAATATTTATTACTTCACACATTATTGTATTTATA [CACACA_site5082]	6.5
TATATATATATATTCACACATAAATATATGCACCCA [CACACA_site4263]	11
TTTATGAAATGTTGCACACAAAAAACAACATGTTTT [CACACA_site1440]	9.63
AAAATTTAATATAATGCACACATAAAAAAAAAAAAT [CACACA_site8425]	10.4
TAATGAAGCTTATGCACACGTTCATTATTTATATTA [CACACA_site3219]	10.4
ATTAAAAATTCAATTGCACACGCACATATTTTAATA [CACACA_site8618]	9.92
AATGGGGAAGGTTCTACACACAACGCAAATGCCTTA [CACACA_site2758]	6.41
TATATTTATATATTAGTGCACTTTTTGTTAATTTTT	10.3

Sequence	gcPBM binding intensity (ln)
TATGTATAAATATATGCACACATATATATATTTATA [CACACA_site9150]	9.35
CCATTTTAAATATGCACACAGATGCACTAACACATT [CACACA_site5099]	10.6
ATTATTCTATATGAAACATGCATACATTTGTATTTT [TGCATGCA_site823]	6.53
AACATGCAAACATGCACACAGAAAAAAAAAATATAT [CACACA_site1565]	9.37
TTGCAATAATGTTGCACACTAAATAGTCATATATAA [CACACA_site263]	9.77
TATATTTAGAATACAATCTTAAAGTTGAAATAAAAT [CACACA_negctrl_site1292]	6.03
CAAGCCCTTCTGCTTACACACAGTAATTATTGTGCA [CACACA_site7399]	6.34
AAAAAAAAATCAAAATGTACTTATTTTTATAATAAT [XGTACX_site4712]	6.31
TGCAAAAAATTCCACACACACACACGCATATAAATA [CACACA_site6696]	6.72
TTTTCAATATATATTTGTACTTTATTTTATGATATT [GTGCAC_negctrl_site732]	6.71
TATTTATACATACATACACACATATAGATTTATATT [CACACA_site7851]	6.85
ATATAGATGCATAATACACACATCAGATAATTAACC [CACACA_site6871]	6.96
TTTTTAAAAATATACACACACAGATATTATATATAT [CACACA_site786]	6.94
AATATATATATATGTGCACACATATATAATATGTAT [CACACA_site716]	9.79
TTATAAAGAAAAAATTGCTTTAAAAGAAAGATTACA [CACACA_negctrl_site960]	5.87
AAAATTAAAATATATACACACATATATATATTAAAT [CACACA_site4419]	6.25
TTTAAAACCCTAAAAAAAAAAAAAAAAAAAAAAAAA [CACACA_negctrl_site1212]	6.26
TTTTTTTTTAAAGAAAATAAAAATATGTACTTGACA [CACACA_negctrl_site1113]	6.05

Reference: the supplement of paper PMC11417369
